Bioassay records from PubChem BioAssay.
The list is not random: actives were taken first. Their share in the collection is about 12%.
HP1b chromo inh: HTS for Inhibitors of HP1-beta Chromodomain Interactions with Methylated Histone Tails; Chromobox protein homolog 1 (Homo sapiens), P83916; AlphaScreen HP1-beta / biotin-H3K9me3 peptide binding; Potency, µM (titrated, usually from 114 µM), hits mostly inhibitors; 390,000 compounds, 0.56% hits; AID 540317, 2011; further: nearly all actives have a fitted effect of over 70% in size
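HP1-beta protein (50 nM final) preincubated 30 min at room temperature with biotinylated H3(1-18)K9me3 peptide (50 nM) in PBS pH 7.4, 0.01% Tween-20, then compound added for 30 min. AlphaScreen streptavidin donor/nickel chelate acceptor beads (10 ug/mL final), 30 min dark, luminescence read.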
L3MBTL1 inh: qHTS Assay for the Inhibitors of L3MBTL1; Lethal(3)malignant brain tumor-like protein 1 (Homo sapiens), Q9Y468; AlphaScreen L3MBTL1–H3K9me1 peptide binding; Potency, µM (highest dose often 57.1 µM), actives largely listed as inhibitors; 230,000 compounds, 0.66% hits; AID 485360, 2010; further: nearly all actives have a fitted effect of over 60% in size
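L3MBTL1 (50 nM) pre-complexed 30 min with biotinylated H3(1-15)K9me1 peptide (75 nM), then compounds added for 30 min at room temperature; AlphaScreen streptavidin donor/nickel chelate acceptor beads (10 ug/mL final) read after 30 min dark incubation.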
G9a inh: qHTS Assay for Inhibitors of Histone Lysine Methyltransferase G9a; 350,000 compounds, 8.8% hits; G9a H3K9 monomethylation, AlphaScreen, 2 h; AID 504332, 2011; Potency, µM (series often up to 102 µM), usual class: inhibitors; further: nearly all actives have a fitted effect of over 75% in size
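Methyltransferase reactions run at room temperature for 2 h (20 nM enzyme, 500 nM biotin-H3K9 peptide, 20 uM SAM) after a 15 min compound preincubation; product detected by AlphaScreen beads and anti-H3K9me1 antibody.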
Sfp inh: qHTS Assay for Inhibitors of Bacillus subtilis Sfp phosphopantetheinyl transferase (PPTase) | Biochemical Sfp PPTase activity, qHTS | Potency, µM, usual class: inhibitors | 310,000 compounds, 3.5% hits | AID 1490, 2009;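 further: the enzyme is Sfp with the accession as filed and its product quenches rhodamine fluorescence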
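Fluorescence-quenching assay: 15 nM Sfp-PPTase preincubated 15 min at room temperature with compound, then 5 uM rhodamine-CoA and 12.5 uM BHQ-2-labelled YbbR peptide added. Fluorescence (ex 525/em 598 nm) read at start and after 30 min; difference gives rate.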
BAZ2B inh: qHTS Assay for Inhibitors of BAZ2B; Bromodomain adjacent to zinc finger domain protein 2B (Homo sapiens), Q9UIF8; AlphaScreen BAZ2B-H3K14Ac peptide displacement; Potency, µM (titrated, usually from 114 µM), most hits filed as inhibitors; 360,000 compounds, 4.4% hits; further: nearly all actives have a fitted effect of over 60% in size
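Multi-concentration screen (max 110 uM) measuring displacement of acetylated histone H3 peptide from BAZ2B by AlphaScreen, using 50 nM protein, 50 nM peptide and 10 ug/mL streptavidin donor plus Ni-chelate acceptor beads.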
JMJD2A Tudor inh: qHTS Assay for Inhibitors of JMJD2A-Tudor Domain. 390,000 compounds, 4.4% hits. Lysine-specific demethylase 4A (Homo sapiens), O75164. Potency, µM (titrated, usually from 114 µM), most hits filed as inhibitors. AID 504339, 2011. AlphaScreen JMJD2A-Tudor / H3K4me3 peptide binding; further: nearly all actives have a fitted effect of over 50% in size
A number is an active result; – = inactive; ? = inconclusive; · = not tested or not shown; [ ] = dose if it differs, or a comment. The call rests on the fitted dose curve; in most records, active means well fitted curve in the direction sought with a large enough effect; inconclusive means small, poorly fitted or top-dose-only effect, or another doubt; inactive means no such curve, though single readings can be large; an effect the other way counts as inactive or inconclusive.

SMILES | HP1b chromo inh | L3MBTL1 inh | G9a inh | Sfp inh | BAZ2B inh | JMJD2A Tudor inh
C=CC(C)(O)CC/C=C(\C)CCC=C(C)C (stereo unspecified) | · | · | –[12.7 µM] | – | · | ·
CNc1ccccc1 | – | – | –[0.501 µM] | · | – | –
NCCC[C@@H](CC(=O)N[C@@H]1CCNC[C@H]1C(=O)N[C@H](CC(=O)N[C@@H](CCC(=O)O)CC(=O)O)Cc1ccccc1)NC(=O)C[C@H](CO)NC(=O)[C@@H]1CNCC[C@H]1N | · | · | · | – | · | ·
COc1ccc(S(=O)(=O)NNC(N)=S)cc1 | – | – | 16µM | 28µM | · | 8.9µM
O=S(=O)(Nc1ccc(N2CCCCC2)cc1)c1ccc(F)cc1 | ? | – | · | – | 79.4µM | ?
O=C(c1cc(COc2ccc(F)cc2Cl)on1)N1CCSCC1 | – | · | – | – | – | –
CCOC(=O)CSc1nnc(N)s1 | – | – | 18µM | – | – | 56µM
Cc1nc2scc(C)n2c(=O)c1S(=O)(=O)NCCc1ccccc1 | – | · | – | – | – | –
COc1ccc(N(C)C(=O)C2CCN(S(=O)(=O)c3cccc4nonc34)CC2)c(OC)c1 | – | · | ? | – | – | –
CCC/C=C1\CCCOC(C(=O)NCc2ccc(C)o2)(C(F)(F)F)C1 (stereo unspecified) | – | · | · | 50.1µM | · | –
CCc1nc(Nc2cc(OC)ccc2OC)c2oc3ccccc3c2n1 | – | · | ? | – | – | –
NC(=NCCc1c[nH]c2ccccc12)NC(=O)c1ccc(Cl)cc1 | – | ? | ? | – | 79.4µM | ?
CCOC(=O)N1CCN(C(=O)CCC2CCCC2)CC1 | – | – | – | – | – | –
C#CCOCCOCCOCCNc1nc(N2CCN(C(=O)CCCCCCCCCCNC(=O)[C@H](CCC(=O)O)n3cc(CCCCCN)nn3)CC2)nc(N2CCN(C(=O)CCCCCCCCCCNC(=O)[C@@H]([C@H](C)O)n3cc(C)nn3)CC2)n1 | – | – | –[2.33 µM] | · | – | ?
COc1cc2c(cc1OC)/C(=C/C(=O)c1ccc(OC)c([N+](=O)[O-])c1)NCC2 | – | · | – | – | – | –
O=C(NCc1ccco1)C(=O)c1c[nH]c2ccccc12 | – | – | –[12.7 µM] | – | ? | –
CCOc1ccc(S(=O)(=O)NCc2cccnc2)cc1NC(=O)c1ccccc1 | – | · | · | · | · | –
Cc1ccccc1NC(=O)c1cccc(N2C(=O)C3C4CC(C(Br)C4Br)C3C2=O)c1 (stereo unspecified) | – | · | –[0.501 µM] | – | – | –
O=C(CSc1nnc2sc3ccccc3n12)c1ccco1 | – | – | 10µM | – | – | –
CC(Sc1nc(N2CCOCC2)c2c(c1C#N)CC(C)(C)OC2)C(=O)Nc1ccccc1 (stereo unspecified) | – | – | 5.6µM | – | – | –
CC(C)(C)OC(=O)NN1CC(=O)N2Cc3[nH]c4ccccc4c3C[C@H]2C1=O | – | · | – | – | – | –
C/C(=N\NC(=O)c1ccc(Br)o1)c1cc2c(cc1NC(=O)CCC(=O)O)OCO2 | – | · | 3.16µM | 44.7µM | ? | –
O=C(CSc1nc2c([nH]c3ccccc32)c(=O)n1-c1ccc(F)cc1)N1CCc2ccccc21 | – | · | – | · | – | –
Cc1nn(C(C)c2n[nH]c(=S)n2-c2cccc(Cl)c2)c(C)c1[N+](=O)[O-] (stereo unspecified) | – | –[11.4 µM] | 3.5µM | – | – | ?
O=[N+]([O-])c1ccc2[nH]c(=S)[nH]c2c1 | – | · | · | · | · | –
SMILES | HP1b chromo inh | L3MBTL1 inh | G9a inh | Sfp inh | BAZ2B inh | JMJD2A Tudor inh
O=C(CN(CCc1ccccc1)S(=O)(=O)c1ccc(Br)cc1)NCc1ccc(Cl)cc1 | – | · | ? | · | ? | 14.1µM
CC[N+](CC)(CC)CCCCOc1ccc2c(c1)C(=O)c1cc(OCCCC[N+](CC)(CC)CC)ccc1-2 | – | – | ? | – | – | 35µM
O=C(NCc1ccccc1)c1cnc2sc(N3CCCC3)nn2c1=O | ? | · | – | · | – | –
Clc1ccc(OCCN2CCOCC2)cc1 | – | · | – | – | – | –
Cc1ccc(S(=O)(=O)NNC(=O)c2ccncc2)cc1 | – | – | – | – | – | 79µM
COCCn1c(C)cc(C(=O)COc2cccnc2[N+](=O)[O-])c1C | – | · | ? | – | – | –
COc1cc(OC)cc(C2=Nn3c(nnc3-c3cccc(OC)c3)SC2)c1 | · | · | · | – | · | –
O=S1(=O)N=C(Oc2ccccc2Cl)c2ccccc21 | · | · | · | · | · | 112µM
COc1cc2ccccc2cc1C(=O)NC1CCC(C)CC1 (stereo unspecified) | – | – | · | · | · | –
COc1ccc(OC)c(-n2nnnc2SCC(=O)N2CCN(C(=O)c3ccco3)CC2)c1 | – | – | ? | – | – | 20µM
O=c1[nH]cnc2ncc(-c3ccc(O)cc3)nc12 | – | · | · | · | · | 79.4µM
CC1(C)Cc2c(C#N)c(N3CCN(C(=O)c4ccccc4Cl)CC3)nc(-c3ccco3)c2CS1 | – | ? | · | – | 40µM | ?
COc1ccc(Br)cc1/C=C(\C(=O)O)c1ccc(S(=O)(=O)N2CCCC2)s1 | – | – | · | · | · | 89.1µM
CCc1nn(CC(=O)NC(C)CCc2ccccc2)c(=O)c2cc3c(OC)cccc3n12 (stereo unspecified) | – | · | – | · | – | –
Cc1nc2scc(C)n2c(=O)c1S(=O)(=O)NC(C)c1ccccc1 (stereo unspecified) | – | · | – | – | – | 25µM
COc1cccc(/C=N/n2c(-c3cc(C)[nH]n3)n[nH]c2=S)c1 | ? | – | 2.5µM | ? | – | 3.2µM
O=c1c(=O)n(O)c2ccccc2n1O | – | – | 10µM | 79.4µM | 39.8µM | 50.1µM
O=C(CN1C(=O)C2CC=CCC2C1=O)Nc1ccccc1N1CCCC1 (stereo unspecified) | – | – | 50µM | · | – | –
CC1(C)CC(=O)C(Sc2ccccc2[N+](=O)[O-])=C(O)C1 | – | – | 50µM | ? | ? | –
O=C(NC1CCCN(Cc2ccccc2F)C1)C1CCC1 (stereo unspecified) | – | – | · | – | – | –
CC(C)Cn1nc(NC(=O)c2ccco2)c2cc3ccccc3nc21 | – | – | ? | – | – | –
CCN1C(=O)/C(=C2/Sc3ccc(OC)cc3N2C)SC1=Nc1cccc(O)c1 | – | – | – | – | – | –
O=C(NCCCn1ccnc1)/C(=C/c1ccc(F)cc1)NC(=O)c1ccccc1 | – | · | – | – | 71µM | –
CCCn1c(=O)n(-c2ccccc2)c(=O)c2sc3ccccc3c21 | – | · | – | · | – | –
CCC(CC)C(=O)Nc1nnc(S(=O)(=O)N2CCc3ccccc32)s1 | – | – | 7.1µM | – | ? | –
Clc1ccccc1-c1nn2c(Cn3cnc4ccccc43)nnc2s1 | ? | – | 2.8µM | 45µM | – | –
